# Screen size: about 69,000 compounds; about 420 (0.61%) showed an effect of 50% or more. Many of the other results were omitted from the sample, so strong results are more common in it than they were.
# Molecular target: T1, Histidine--tRNA ligase (Leishmania infantum) (UniProt A4I591)
# T1 sequence (whole entry): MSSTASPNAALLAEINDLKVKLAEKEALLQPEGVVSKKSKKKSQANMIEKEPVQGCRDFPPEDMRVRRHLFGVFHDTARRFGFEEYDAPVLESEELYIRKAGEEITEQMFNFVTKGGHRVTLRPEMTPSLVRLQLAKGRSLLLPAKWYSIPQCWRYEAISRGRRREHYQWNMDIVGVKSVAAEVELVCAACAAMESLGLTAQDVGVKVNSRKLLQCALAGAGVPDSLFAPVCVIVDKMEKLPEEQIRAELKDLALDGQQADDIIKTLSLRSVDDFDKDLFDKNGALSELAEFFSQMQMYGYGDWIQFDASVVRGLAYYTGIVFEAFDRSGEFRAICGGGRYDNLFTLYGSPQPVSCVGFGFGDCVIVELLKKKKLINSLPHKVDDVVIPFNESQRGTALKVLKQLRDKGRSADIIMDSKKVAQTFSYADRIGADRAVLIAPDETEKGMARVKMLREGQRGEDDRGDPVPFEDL
# Test: Leishmania infantum Histidine tRNA synthetase (LdHisRS)
# Format: functional
# Parameters: scale not given: in the data most compounds retested in dose-response had high values
# Settings: 30 µM
row,Compound,Percent Effect [%]
1,Cc1cn2nc(N(C)C3CCCN(c4cccnn4)C3)sc2n1 (stereo not given),65.5
2,Cn1ncc(-c2cc(-c3cccc(O)c3)nc(N)c2C#N)c1C1CC1,64.6
3,O=C([C@@H]1C[C@@H]2CCN(C3CCOCC3)C[C@H]2O1)N1CCCC1,6.94
4,Cc1noc(C)c1CN1C[C@@H]2CC[C@H](C1)N(Cc1cc(F)cc(F)c1)C2,24.7
5,CCCS(=O)(=O)N1C[C@@H](Oc2ccccn2)[C@H]2OCCC[C@H]21,9.73
6,O=C1CO[C@H]2CN(S(=O)(=O)c3ccccc3)C[C@H]2N1Cc1ccccc1,25
7,Cc1ccc(C(=O)N2C[C@@H]3[C@@H](C2)OCC(=O)N3Cc2cccnc2)o1,22.1
8,COCCN1CCCC(C)(c2cc(O)[nH]n2)C1 (stereo not given),47.1
9,CCOCC(=O)Nc1cc(C)cnc1OC,9.52
10,CC(C(=O)Nc1ccc(Cl)cn1)N1CCc2nn(C)c(=O)cc2C1 (stereo not given),102
11,CN1CC2(CCN(C(=O)c3ccc(=O)n(C)c3)CC2)CC1=O,-38.8
12,O=C(NC[C@]12COC[C@H]1CN(Cc1nccs1)C2)c1ccccc1,17.5
13,CCc1ccc2c(C3CN(S(C)(=O)=O)C3)ncn2c1,12.6
14,COc1ncccc1C(=O)N1CC[C@H]2C[C@@H](c3noc(C)n3)O[C@@H]2C1,46.1
15,c1cnc(N2CCO[C@H]3[C@H](OCc4cccnc4)CC[C@@H]32)nc1,-9.73
16,Cc1ccc(-c2nnc(CN3CCc4nn(C)c(=O)cc4C3)o2)cc1,106
17,Cc1ccc(CN2Cc3ccccc3O[C@]3(CC[C@H](CO)CC3)C2)s1,16.5
18,COc1ccccc1OCCNC(=O)CN1CCc2cncnc2C1,20.2
19,Cc1nccn1-c1cccc(C2CCCN(C(=O)c3cc[nH]n3)C2)n1 (stereo not given),17.1
20,COCCN1C(=O)[C@H]2CC[C@@H]1CN(C(=O)COc1ccc(F)c(Cl)c1)C2,-13.3
21,CCO[C@H]1CN(CC2CCOCC2)[C@@H]2CCCO[C@H]12,7.92
22,COc1ccc(N)c(N2CCN(C(C)=O)CC2)n1,61.6

row,Compound,Percent Effect [%]
1,COCCN1C[C@@H]2CCCO[C@@H]2[C@H](NC(=O)c2cnccn2)C1,11.3
2,Cc1cc(CN2CCc3cncnc3C2)on1,24
3,COCCN1C[C@H]2CC[C@@H]1CN(C(=O)CCc1n[nH]c(C)c1C)C2,13.9
4,O=C(c1ccco1)N1CCO[C@@H]2CN(c3ccccc3)CC[C@@H]2C1,32
5,O=C(NC1CC1)[C@@H]1CCO[C@@H]2CCN(CCc3ccccc3)C[C@@H]21,15.1
6,CN1CCN(Cc2nc3c(s2)CCCC3)[C@H]2CS(=O)(=O)C[C@H]21,18.3
7,Cc1c(-c2cc(C(F)(F)F)nc(N3CCC(N)CC3)n2)cnn1C,19.4
8,CCc1oc(C(=O)N2CC[C@H]3CC[C@@H](C2)N3)cc1CN(CC)CC,12.6
9,CC(=O)c1c(C)nn(CC(=O)Nc2ccc(F)cc2)c1C,15.7
10,Cc1cc(=O)n(C)cc1NC(=O)Cc1cc(F)ccc1F,107
11,COc1ccc(CNC(=O)Nc2ccc(=O)n(C)c2)cc1,114
12,Cc1ccc(-c2nc(CC(=O)N3CCN(c4cnccn4)CC3)cs2)o1,28.7
13,O=C1N(c2cccc(F)c2)Cc2nc(=O)n(Cc3ccc(Cl)cc3)n21,9.78
14,Cc1ccc(CN2C[C@@H]3COC[C@@H](CC(=O)N4CCOCC4)[C@@H]3C2)s1,20.5
15,O=C(NC[C@H]1CCCC[C@H]1O)c1ccc2nc(-c3ccco3)[nH]c2c1,63.4
16,O=C([C@@H]1COC[C@H]2CN(c3ccncn3)C[C@H]21)N1CCCC1,19.3
17,Fc1ccc(N2CCC3(CC2)CC(OCc2cccnc2)CO3)cc1 (stereo not given),56.1
18,c1ccc2sc(N3CCCN(c4ncnc5c4CCNC5)CC3)nc2c1,57.1
19,c1cncc(-c2ccc3c(c2)C2(CCNCC2)CC3)c1,-17.2
20,CN1CCN(Cc2c(-c3ccco3)[nH]c3ncccc23)CC1,18.8
21,c1csc(N2CCCN(c3ncnc4sccc34)CC2)n1,22.4
22,COc1ccccc1N1CCC(CNCc2cccc(OC)c2OC)C1 (stereo not given),59.5

row,Compound,Percent Effect [%]
1,CC1CCN(Cc2ccccc2CNC(=O)C2CNC(=O)N2)CC1 (stereo not given),5.18
2,Cc1nc2c(c(N3CCN(c4ncccc4C(N)=O)CC3)n1)CCNC2,12.9
3,CC(=O)N1CCN(c2ccccc2CNc2ccc3[nH]ncc3c2)CC1,57.5
4,Cc1ccc(-c2nc(CN3CCc4cnc(C)nc4C3)no2)cc1,21.4
5,Cn1cc(C(=O)Nc2cccc(F)c2)ccc1=O,26.5
6,CC(=O)N1CCN(C(=O)C(C)Nc2ccc3ncsc3c2)CC1 (stereo not given),28.9
7,Cc1nc(C(=O)N2C[C@@H]3CN(S(C)(=O)=O)CCO[C@@H]3C2)cs1,8.77
8,CCCc1ccc(CN2CCN(c3ncccn3)[C@@H]3CS(=O)(=O)C[C@@H]32)o1,13.2
9,CCN1C[C@H]2C3(CCN(S(=O)(=O)CC)CC3)CC[C@@]2(C(=O)N(C)C)C1,7.69
10,CSc1nc(N)cc(N2C[C@@H]3CC[C@H](C2)N(Cc2cscn2)C3=O)n1,11
11,Cc1nn(C)c(C)c1S(=O)(=O)N1CC[C@@H]2O[C@@H](C)C[C@H]2C1,7.69
12,CN(C)C(=O)CCCn1ccc(NC(=O)NCc2cccc(F)c2)n1,2.08
13,COCC(=O)N1CC[C@H]2C[C@@H](c3nnc(C4CC4)o3)O[C@@H]2C1,18.9
14,COc1ccc(CN2C[C@@H]3CN(Cc4ccncc4)C[C@@H]3C2=O)cc1,13.6
15,O=C1O[C@@H]2CN(Cc3cc4ccccc4s3)C[C@@H]2N1Cc1ccccn1,2.67
16,CS(=O)(=O)CCOCCNc1ccc(Br)cn1,16.9
17,COc1ccc(-n2cc(CNC(=O)c3cc[nH]n3)nn2)cc1,31.2
18,Cc1ccc(N2CC[C@@H]3O[C@@H](c4ccncn4)C[C@H]3C2)nn1,16.2
19,Cc1ncsc1CN1CC[C@H]2OCC[C@@]2(C(=O)N2CCCO2)C1,16.8
20,COCCNC(=O)[C@H]1CN(c2nnc(C)s2)C[C@H]2OCC[C@@H]12,5.11
21,CC(=O)N1CCO[C@@H]2CN(Cc3ccccc3Cl)C[C@@H]2C1,11.7
22,Cc1ccc(OCCC(=O)NC2CC(=O)N(C)C2)cc1C (stereo not given),12.7

row,Compound,Percent Effect [%]
1,CC(C)[C@H](NC(=O)N1CCC(Cc2ccccc2)CC1)C(=O)O,-2.5
2,CNC(=O)[C@@H]1[C@@H](c2ccccc2)CN2CCN(Cc3ccccn3)C[C@H]12,8.16
3,COCCC(=O)N1CCN(CC2CC2)c2ccccc21,26.5
4,Cc1cc(N2CCC(C(=O)N(C)C)CC2)nc(-c2ccncc2)n1,17.1
5,FC1(F)CCN(c2ccccc2)CC12CCN(c1ncccn1)C2 (stereo not given),21.4
6,Cc1ccc(C(=O)N2CCO[C@H]3[C@H](OCCN(C)C)CC[C@@H]32)cn1,9.72
7,c1cnc(N2CCO[C@H]3CN(CC4CCCC4)C[C@H]32)cn1,9.91
8,CCCOCC1CCN(C(=O)Cn2cccc(C(F)(F)F)c2=O)C1 (stereo not given),12
9,COCc1cccc(NCc2cccnc2)c1,6.67
10,O=C(c1cc(-c2ccco2)nc2c(Cl)cccc12)N1CCS(=O)(=O)CC1,15
11,O=C(CC1CCCCC1)N1C[C@H]2CC[C@@H]1CN(Cc1cccnc1)C2,9.68
12,Nc1cc(N2CCCC(COc3ccc(F)cc3)C2)nc(N)n1 (stereo not given),24.1
13,COC[C@@]12CCC[C@@H]1CN(C(=O)COC1CCCC1)C2,0
14,Cc1nnc2n1CCN(C(=O)c1ccc(Cn3cccc3)cc1)C2,51.7
15,CCN(CC)Cc1cn2c(n1)CN(C(=O)c1cnccn1)CC2,9.02
16,CN(C(=O)c1ccccc1NCC(=O)O)C(C1CC1)C1CC1,-4.2
17,Cc1ccccc1-c1noc(CN2CCc3cncnc3C2)n1,-42.2
18,Cn1nc2c(cc1=O)CN(c1ncnc3ccsc13)CC2,100
19,Cc1ccc(CN2CC[C@@H]3OCCN(S(C)(=O)=O)[C@H]3CC2)s1,7.55
20,c1cncc(NCCNC2CSCCSC2)c1,74.3
21,COc1ccc(NC(=O)N(C)Cc2ccco2)cn1,16
22,Cc1nc2ccccc2nc1CN(C)CC1CCCN1c1cccnn1 (stereo not given),34.7

row,Compound,Percent Effect [%]
1,COc1c(NC(=O)N(C)CCOc2ccccc2)c(C)nn1C,24.1
2,CNC(=O)[C@@]12CCO[C@@H]1CCN(S(=O)(=O)c1cc(C)cc(C)c1)C2,13
3,Cc1csc(NC(=O)CN2CCc3nn(C)c(=O)cc3C2)n1,24.2
4,CCNC(=O)CN1CCN(c2cc(C)nc(-c3ccncc3)n2)CC1,30.1
5,O=C(c1cncc(N2CC[C@@]3(O)CCNC[C@H]3C2)n1)N1CCCC1,0
6,CS(=O)(=O)NC[C@]12COC[C@H]1CN(C(=O)C1CC=CC1)C2,-44.5
7,Cc1cc(CNc2ccc(C(F)(F)F)cc2)no1,17
8,COc1ccccc1C1(CNCc2cccc(O)c2)CCOCC1,109
9,CCS(=O)(=O)N1CC[C@@H]2[C@@H](CCC(=O)N2CCc2ccccc2)C1,9.38
10,Clc1ccc(C2(CNC3=NCCN3)CCCC2)cc1,35.7
11,CCCN(C(=O)c1cnc(C)cn1)c1nc2c(s1)CCc1c-2cnn1C,99
12,Cc1nc(CN2CC[C@H]3[C@H]2CCN3c2nncs2)cs1,17.5
13,CCN1CCN(Cc2c(-c3ccco3)[nH]c3ncccc23)CC1,4.35
14,O=C1CC2(CCN(Cc3ccc4cccc(O)c4n3)CC2)CN1,63.2
15,Nc1nc(N2CCCC(COc3ccc(F)cc3)C2)c2nc[nH]c2n1 (stereo not given),81.9
16,Cc1nc(CN(C)CC2CCCN2c2cccnn2)nc2ccccc12 (stereo not given),74.4
17,CO[C@H]1CN(C(=O)c2ccc[nH]2)[C@@H]2COC[C@H]12,-140
18,O=c1c(C(F)(F)F)cccn1Cc1nnc(-c2cccnc2)o1,11.5
19,Cn1cc(-c2c(C#N)c(N)nc3c2CCc2[nH]ccc2-3)cc1C#N,68.4
20,Cc1ocnc1C(=O)N1CCN(C(=O)CC(C)C)[C@@H]2CS(=O)(=O)C[C@@H]21,6.67
21,O=C(c1ccco1)N1CC[C@@H]2O[C@@H](COCC3CCOCC3)CC[C@@H]21,-0.84
22,Cc1nc(C)n(CC2CCCN2Cc2nc(C)c3ccccc3n2)n1 (stereo not given),56.5

# Reference: ChEMBL document CHEMBL3988442, “University of Dundee, Small-Polar-MMV Screening Library” (2021)
